The whole screen tested about 60,000 compounds, of which about 370 (0.62%) were called active. The sample as a whole holds a higher share of actives than the screen did. Values without a mark were called inactive. No stated cut-off is given here; in the data, active means inhibition above about 17%; inactive means the rest.
Molecular target: Mitogen-activated protein kinase 10 (Homo sapiens) (UniProt P53779)
Assay: inhibition of human JNK3 enzyme – biochemical, purified enzyme, primary screen (AID 746);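 further: 0% = DMSO and 100% = reference inhibitor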
Conditions: purified JNK3 kinase activity, HTS; at 8 µM; hits give high values

Sequence of Mitogen-activated protein kinase 10 (Homo sapiens) (P53779 whole entry, looked up): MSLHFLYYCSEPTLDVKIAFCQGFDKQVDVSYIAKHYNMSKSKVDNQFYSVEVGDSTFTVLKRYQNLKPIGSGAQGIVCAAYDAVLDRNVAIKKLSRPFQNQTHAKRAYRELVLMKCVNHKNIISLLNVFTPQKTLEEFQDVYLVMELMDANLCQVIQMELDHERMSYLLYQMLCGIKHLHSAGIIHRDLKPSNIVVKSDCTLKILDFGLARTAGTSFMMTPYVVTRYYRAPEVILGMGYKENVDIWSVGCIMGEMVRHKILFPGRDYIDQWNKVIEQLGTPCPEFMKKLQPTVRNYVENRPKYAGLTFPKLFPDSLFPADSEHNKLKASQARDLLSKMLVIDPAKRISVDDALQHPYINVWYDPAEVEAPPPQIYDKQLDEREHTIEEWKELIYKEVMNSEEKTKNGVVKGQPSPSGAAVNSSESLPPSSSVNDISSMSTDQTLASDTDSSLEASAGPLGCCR

Structure (SMILES) | inhibition
Cc1ccccc1NC(=O)c1cnn(-c2ccccc2)c1NC(=O)c1ccco1 | -3.45%
O=C(COc1ncnc2ccccc12)NC(=O)NCc1ccccc1 | 1.94%
O=C(NCC12CC3CC(C1)CC(CNC(=O)N1CCCC1)(C3)C2)N1CCCC1 | 2.23%
COc1cccc2c(=O)n(CC(=O)N3CCCCCC3)ccc12 | 1.14%
CCSC1(SCC)N=C(N)C2(C#N)C(c3ccccc3)NC(C)=CC12C#N (configuration not stated) | 0.03%
O=C(CN1CCN(C(=O)c2cccc(F)c2)CC1)Nc1ccccc1F | -3.2%
COCCN1Cc2cccc(C(=O)Nc3ccccc3OC)c2C1=O | 2.47%
CCOc1ccc(NS(=O)(=O)c2ccc(OCC(=O)NCCCOC)cc2)cc1 | -5.51%
Cc1cc(C)c(S(=O)(=O)NCCCN2CCOCC2)cc1Br | -5.01%
Cn1c(=O)[nH]c(=O)c2c1nc(CN1CCN(c3ccccc3F)CC1)n2CCc1ccccc1 | 3.94%
CCn1c(SCCC(C)C)nnc1-c1c[nH]c2ccccc12 | 2.85%
CC(C)COC(=O)C1C2C=CC3(CN(C(C)c4ccc(Br)cc4)C(=O)C13)O2 (configuration not stated) | -6.16%
CC(=O)Oc1ccc(C)cc1N1C(=O)c2ccc(C(=O)O)cc2C1=O | 0.63%
COc1cc(C(=O)Nc2nccs2)cc(OC)c1OC | 8.3%
CC(C)n1c(SCC(=O)Nc2ccccc2N2CCCCC2)nc2c1c(=O)n(C)c(=O)n2C | 0%
COc1cc(Br)cc(/C=N/c2ncn[nH]2)c1O | -2.89%
COc1ccccc1C(=O)N1CCN=C1SCc1cccnc1 | -7.75%
CCOC(=O)c1ccc(COC(=O)c2cc(=O)[nH]c3ccccc23)o1 | -6.13%
CCOC(=O)CNC(=O)CN1C(=O)CCSc2ccccc21 | -4.85%
CCc1ccccc1NC(=O)c1cccs1 | 6.07%
CCOC(=O)c1ccc(Nc2cc(C)nc3nc(C)nn23)cc1 | -10.1%
CCOC(=O)C1CCN(C(=O)COc2cc(C)c(Br)c(C)c2)CC1 | 6.51%
CCOC(=O)C1CCCN(C(=O)Cn2ncc3c(=O)oc4ccc(C)cc4c32)C1 (configuration not stated) | 0.71%
CCOC(=O)c1sc(N(Cc2ccccc2)C(=O)CN2C(=O)CN(C)C2=O)nc1C | 0.36%

Structure (SMILES) | inhibition
CCOc1ccc(CCNC(=O)C2CCN(c3ccc(N4CCOCC4)nn3)CC2)cc1OCC | -3.01%
COc1ccc(CCNC(=O)CCn2c(=O)oc3ccccc32)cc1OC | -2.91%
O=C(O)Cc1ccc(NC(=O)C2CCCCC2C(=O)O)cc1 (configuration not stated) | 3.04%
Cc1nc2ccccc2cc1O | -3.12%
CS(=O)(=O)N1CCN(C(=O)Cc2ccccc2)CC1 | 7.69%
NC(=O)C1(N2CCCCC2)CCN(C(=O)c2ccc(C#Cc3ccccc3)o2)CC1 | -2.13%
CCOC(=O)c1sc2nc(CSCC(=O)OCc3ccc(C(=O)OC)o3)[nH]c(=O)c2c1C | 0.98%
NC(=O)CSc1c[nH]c2ccccc12 | 6.99%
CC(=O)N1CCN(c2ccc(NCc3ccc(C(C)C)cc3)cc2)CC1 | -4.46%
Cc1cccc2cc(C#N)c(N3CCCC3)nc12 | 2.01%
O=S(=O)(NCCOc1cccc2cccnc12)c1ccc(F)cc1 | -0.52%
COC(=O)c1cc(NC(=O)CN2CCC(C(N)=O)(N3CCCCC3)CC2)cc(C(=O)OC)c1 | -2.8%
Cc1ccc(C(=O)COc2cccc(NC(=O)c3ccco3)c2)cc1 | 0.83%
COc1ccc(Cn2cccc(NC(=O)Nc3ccc(C#N)cc3)c2=O)cc1 | 2.85%
CCOC(=O)c1cccc(NC(=O)CCc2c(C)nc3ncnn3c2C)c1 | 4.2%
O=P(O)(CP(=O)(c1ccccc1)c1ccccc1)c1ccccc1 | -5.23%
CCn1c(SCC(=O)c2ccc(Cl)s2)nnc1-c1cccs1 | -1.37%
FC(F)(F)c1cc(-c2ccco2)nc(N2CCOCC2)n1 | 2.31%
O=C(Cn1cnc2c(cnn2-c2ccccc2)c1=O)NCc1ccccc1 | 3.12%
CC(=O)Oc1ccc(C(=O)Nc2nccs2)cc1 | 31.3% (active)
COc1cccc(OCC(=O)Nc2ccccc2C(N)=O)c1 | 26.1% (active)
COc1ccc2c(c1)C=CC1(O2)N(CCO)c2ccccc2C1(C)C (configuration not stated) | -1.22%
C=CCN(c1ccc(C(N)=O)cc1)S(C)(=O)=O | 4.4%
